The assay deals with A549. As to the kind of experiment: relative viability (normalised to negative control = 1, bortezomib = 0) (fraction); higher = less cytotoxic. Conditions: inflammatory serum-free RHB-A with cytokines + LPS, 5 d + 24 h CellTiter-Blue. How it is done:
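A549 KRAS-mutant NSCLC cells, pre-treated 5 µM GSK126 or vehicle (DMSO), were seeded at 250 cells/well in 384-well plates in serum-free RHB-A medium with inflammatory cytokines/LPS and treated with Selleck kinase inhibitor and NCI oncology compounds at 30 or 300 nM in triplicate, refreshed at 48 h. Viability was read by CellTiter-Blue after 5 d plus 24 h and normalised per plate with cellHTS2 (mean of bortezomib positive control = 0, mean of negative control = 1).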
Background: Resazurin is reduced to fluorescent resorufin, in cell work by metabolically active cells.

Where [1] appears, read: compound 30 nM, GSK126 pretreatment: 5 uM GSK126.
Setting [2] is: compound 30 nM, GSK126 pretreatment: none (vehicle).
[3] abbreviates: compound 300 nM, GSK126 pretreatment: 5 uM GSK126.
[4] abbreviates: compound 300 nM, GSK126 pretreatment: none (vehicle).

Molecules are shown by their SMILES. ± gives the standard deviation of the averaged measurements.

Consider `COC(=O)c1ccc2c(C(=Nc3ccc(N(C)C(=O)CN4CCN(C)CC4)cc3)c3ccccc3)c(O)[nH]c2c1` [BIBF1120(Vargatef)], for which the relative viability under setting [1] came out at 0.825 ± 0.044, the relative viability under setting [2] is 0.812 ± 0.16, the relative viability under setting [3] is 0.844 ± 0.13 and the relative viability under setting [4] was found to be 1.01 ± 0.18.
Turning to `COc1c2occc2cc2ccc(=O)oc12` [Methoxsalen], the relative viability is 0.902 ± 0.065 under setting [1], 0.883 ± 0.11 under setting [2], 0.881 ± 0.026 under setting [3] and 0.906 ± 0.057 under setting [4].
In the case of `C=CC(=O)Nc1cccc(Oc2nc(Nc3ccc(N4CCN(C)CC4)cc3OC)ncc2Cl)c1`, the relative viability by setting is: under setting [1], 0.978 ± 0.051; under setting [2], 0.897 ± 0.034; under setting [3], 0.782 ± 0.086; under setting [4], 0.87 ± 0.095.
As for `O=C(Nc1ccc(OC(F)(F)F)cc1)c1sccc1NCc1ccnc2ccccc12`, the relative viability reads like this: under setting [1], 1.07 ± 0.025; under setting [2], 1.05 ± 0.035; under setting [3], 1.15 ± 0.16; under setting [4], 1.2 ± 0.036.
For the molecule `Cc1ccc(C(=O)Nc2cccc(C(F)(F)F)c2)cc1Nc1nc(-c2cccnc2)nc2c1cnn2C`, the relative viability under setting [1] was 0.992 ± 0.12, the relative viability under setting [2] came to 0.959 ± 0.17, the relative viability under setting [3] was found to be 1.01 ± 0.13 and the relative viability under setting [4] amounted to 1.06 ± 0.15.
The matching figures for `Nc1ccn([C@@H]2O[C@H](CO)[C@@H](O)[C@@H]2O)c(=O)n1`: 0.833 ± 0.016, 0.79 ± 0.088, 0.668 ± 0.094 and 0.475 ± 0.1.
For `Nc1nc2[nH]cnc2c(=S)[nH]1` [Thioguanine] the same measures were 0.978 ± 0.039, 0.929 ± 0.043, 0.917 ± 0.045 and 1 ± 0.073.
For `C#Cc1cccc(Nc2ncnc3cc(OCCOC)c(OCCO)cc23)c1` [OSI-420 (Desmethyl Erlotinib)], the relative viability under setting [1] was 0.944 ± 0.086, the relative viability under setting [2] amounted to 0.91 ± 0.05, the relative viability under setting [3] came out at 0.477 ± 0.047 and the relative viability under setting [4] worked out at 0.505 ± 0.019.
With `CO[C@@H](C(=O)N1Cc2[nH]nc(NC(=O)c3ccc(N4CCN(C)CC4)cc3)c2C1)c1ccccc1`, the relative viability under setting [1] was 0.626 ± 0.07, the relative viability under setting [2] was determined as 0.622 ± 0.05, the relative viability under setting [3] came to 0.488 ± 0.032 and the relative viability under setting [4] came to 0.504 ± 0.058.
For the molecule `COC(=O)Nc1ccc(-c2nc(N3CCOCC3)c3cnn(C4CCN(Cc5cccnc5)CC4)c3n2)cc1`, the relative viability by setting is: under setting [1], 0.851 ± 0.12; under setting [2], 0.869 ± 0.13; under setting [3], 0.847 ± 0.061; under setting [4], 0.832 ± 0.097.

Source of the values: the supplement of paper PMC6279402.
